Results with a measured potency or affinity are listed apart. Results filed as inconclusive are left out. A number with no mark means an inactive call. The source made the active and inactive calls. The rule behind the calls is not given here.
Assay: general cell-killing toxicity readout – plate reader, dry powder samples, cytotoxicity control for PAX8 inhibitor project, dose response (AID 743021)
Conditions: cell line, non-specific cytotoxicity counter-screen; series mostly up to 35 µM; activity change, negative = cytotoxicity: at the top concentration

Structure (SMILES)	activity change, negative = cytotoxicity	outcome
C[C@@H]1CN([C@H](C)CO)C(=O)c2cc(NC(=O)Nc3ccc(F)cc3)ccc2O[C@@H](C)CCCCO[C@H]1CN(C)C(=O)NC1CCCCC1	-23%	
Cc1ccc(S(=O)(=O)Nc2ccc3c(c2)C(=O)N([C@H](C)CO)C[C@@H](C)[C@H](CN(C)Cc2ccc(Cl)c(Cl)c2)OCCCC[C@H](C)O3)cc1	-14.2%	
COc1ccc(S(=O)(=O)Nc2ccc3c(c2)CC(=O)N([C@@H](C)CO)C[C@@H](C)[C@H](CN(C)Cc2ccc(C(F)(F)F)cc2)O3)cc1	-22%	
C[C@@H]1CCCCO[C@@H](CN(C)C(=O)c2ccccc2)[C@H](C)CN([C@H](C)CO)C(=O)c2cc(NC(=O)Nc3ccc(C(F)(F)F)cc3)ccc2O1	-16.3%	
O=C(Cc1ccccc1)N1CC[C@H]2[C@H](CO)Nc3ccc(C4=CCCCC4)cc3[C@H]21	-13.5%	
C[C@@H]1CCCCO[C@H](CN(C)CC2CCCCC2)[C@H](C)CN([C@@H](C)CO)C(=O)c2cc(NC(=O)Nc3ccccc3)ccc2O1	-21.3%	
C[C@@H]1CN([C@H](C)CO)C(=O)c2cc(NC(=O)Nc3ccc(C(F)(F)F)cc3)ccc2O[C@@H](C)CCCCO[C@H]1CN(C)C(=O)NC1CCCCC1	-18.1%	
C[C@H]1CN([C@@H](C)CO)S(=O)(=O)c2ccc(C#Cc3ccc(F)cc3)cc2O[C@@H]1CN(C)C(=O)NC1CCCCC1	2.56%	
C[C@@H](O)C#Cc1ccc2c(c1)O[C@H](CN(C)Cc1ccc(-c3ccccc3)cc1)[C@@H](C)CN([C@@H](C)CO)S2(=O)=O	-23.7%	
C[C@H]1CCCCO[C@H](CN(C)S(=O)(=O)c2ccc(F)cc2)[C@@H](C)CN([C@@H](C)CO)C(=O)c2cc(NS(=O)(=O)c3ccc(Cl)cc3)ccc2O1	-21.5%	
C[C@@H]1CN([C@H](C)CO)C(=O)c2cc(NC(=O)Nc3ccc(C(F)(F)F)cc3)ccc2O[C@@H](C)CCCCO[C@H]1CN(C)S(=O)(=O)c1ccc(Cl)cc1	-19.4%	
C[C@@H]1CN([C@H](C)CO)C(=O)c2cc(NS(=O)(=O)c3ccccc3)ccc2O[C@@H](C)CCCCO[C@@H]1CN(C)CC1CCCCC1	4.72%	
C[C@@H]1CN([C@H](C)CO)C(=O)c2cc(NC(=O)Nc3ccc(C(F)(F)F)cc3)ccc2O[C@@H](C)CCCCO[C@H]1CN(C)S(=O)(=O)c1ccccc1	-11.5% [at 30 µM]	
C[C@@H]1CN([C@@H](C)CO)C(=O)c2cc(NS(=O)(=O)c3cccs3)ccc2O[C@@H](C)CCCCO[C@H]1CN(C)Cc1ccc(C(F)(F)F)cc1	-8.45%	
C[C@@H]1CCCCO[C@@H](CN(C)C(=O)Nc2ccc(C(F)(F)F)cc2)[C@H](C)CN([C@H](C)CO)C(=O)c2cc(NS(=O)(=O)c3ccc(F)cc3)ccc2O1	-19.6%	
Cc1ccc(S(=O)(=O)N(C)C[C@H]2Oc3cc(C#Cc4ccncc4)ccc3S(=O)(=O)N([C@H](C)CO)C[C@H]2C)cc1	-32%	
C[C@@H]1CN([C@H](C)CO)C(=O)c2cc(NC(=O)Nc3ccccc3)ccc2O[C@@H](C)CCCCO[C@H]1CN(C)C(=O)Nc1ccc(C(F)(F)F)cc1	-25.6%	
O=C(Nc1ccc(C(F)(F)F)cc1)Nc1ccc2c(c1)[C@@H]1C[C@H](CC(=O)N3CCc4ccccc4C3)O[C@H](CO)[C@@H]1O2	-0.65% [at 30 µM]	
CC(C)CC1NC(=S)N(Cc2ccccc2)C1=O (stereo unspecified)		inactive
C[C@H](CO)N1C[C@H](C)[C@H](CN(C)Cc2ccc(C(F)(F)F)cc2)OCCCC[C@H](C)Oc2ccc(NC(=O)NC3CCCCC3)cc2C1=O	-7.71%	
C[C@@H]1CN([C@H](C)CO)C(=O)c2cc(NC(=O)c3ccccc3)ccc2O[C@@H](C)CCCCO[C@@H]1CN(C)Cc1ccc(C(F)(F)F)cc1	-28%	
COc1ccccc1C(=O)Nc1ccc2c(c1)C(=O)N(C)[C@@H]1CC[C@@H](CC(=O)NCc3ccc(Cl)c(Cl)c3)O[C@H]1CO2	-42.9%	
C[C@@H]1CN([C@H](C)CO)S(=O)(=O)c2ccc(C#CC3CCCC3)cc2O[C@H]1CN(C)Cc1cccnc1	-14%	
C[C@H]1CN([C@@H](C)CO)C(=O)Cc2cc(NC(=O)NC3CCCCC3)ccc2O[C@H]1CN(C)Cc1ccc(-c2ccccc2)cc1	-18.1%	
C[C@H](CO)N1C[C@H](C)[C@H](CN(C)Cc2ccc(C(F)(F)F)cc2)OCCCC[C@H](C)Oc2ccc(NS(=O)(=O)c3ccc(F)cc3)cc2C1=O	-2.39%	
COc1ccc(-c2ccc3c(c2)[C@@H]2[C@@H](CCN2S(=O)(=O)c2ccc(OC)cc2)[C@@H](CO)N3C)cc1	0.183%	

Reference: PubChem BioAssay
